Consider 37 compounds from PubChem BioAssay (NCI).

SMILES strings stand for the structures. This is part of a sample that, as a whole, favours compounds with a hit. Of some 83,000 tested, about 20% had one in any assay.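 Percent growth is the endpoint: 0 to 100 indicates growth inhibition (40 means 60% inhibition), 0 means no net growth, and negative values indicate cell death.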 A number with no mark means an inactive call. Calls of active or inactive are those of the source. How the source made its calls: active means growth percent below 10; inactive means the rest.

For this assay, the system named is RPMI-8226 leukemia. Briefly: NCI-60 one-dose screen, 48 h (100 = growth as untreated, 0 = no growth, -100 = all killed). The following applies: 10 µM unless noted.
Consider `Cc1ccc2c(C3C(C#N)=C(N)Oc4cc5ccccc5cc43)cc(=O)oc2c1` (configuration not stated), for which the growth is 21.9%.

On to `CCc1cccc(-c2ccccc2)c1`, for which the growth is 80.5%.

Take `CCCCNc1cc(C(=O)O)cc(S(N)(=O)=O)c1Oc1ccccc1`: the growth was 112%.

Take `CC(C)Cn1cnc2c3ccccc3nc(NCn3nc(-c4cc(Cl)cc(Cl)c4Cl)oc3=S)c21`: the growth was 74.8%.

As to `Clc1ccc2c(c1)nnn1c3ncccc3c(Br)c21`, the growth is 83.2%.

Consider `Cc1ccc(-c2nc3c(N=Nc4ccc(S(N)(=O)=O)cc4)c(N)nn3c(N)c2C#N)cc1`, for which the growth is -16.4% (active).

Consider `O=C(C[n+]1ccccc1Cl)c1ccc2c(c1)CCCC2`, for which the growth was 90.3%.

With `COc1ccc(C2CC(c3cc(Cl)c(C)cc3OC)=NN2c2ccc(S(N)(=O)=O)cc2)cc1OC` (configuration not stated), the growth was 91%.

As for `CCN(CC)c1ccc(C2CC(c3cc(OC)c(OC)c(OC)c3)=NN2)cc1` (configuration not stated), the growth was -13.1% (active).

On to `COC(=O)CCCNS(=O)(=O)c1cc(C(=O)Nc2ccc(NC(=O)c3cc(S(=O)(=O)NCCCC(=O)OC)c(O)c(O)c3O)cc2)c(O)c(O)c1O`, for which the growth was 96%.

For `CC(NCCC(c1ccccc1)c1ccccc1)c1ccccc1` (configuration not stated), the growth is 26.3%.

On to `CC/C(=C(\CC)c1ccc(OCCN(CC)CC)cc1)c1ccc(OCCN(CC)CC)cc1`, for which the growth was 18.3%.

`Cc1ccc(N(CC2=NCCN2)c2cccc(O)c2)cc1`: the growth is 94.5%.

With `COc1ccc(C[C@H](N)C(=O)N[C@@H]2[C@@H](CO)OC(n3cnc4c(N(C)C)ncnc43)[C@@H]2O)cc1` (some centres not stated), the growth is 12.5%.

Take `CC1=C2C(=C[C@@](C)(CO)[C@@H]2OC(=O)N(C)CCN(C)C(=O)OC(C)(C)C)C(=O)[C@](C)(O)C12CC2`: the growth was 48%.

In the case of `CC(=O)N1N=C(CCC(=O)c2nc3ccc([N+](=O)[O-])cc3[nH]2)OC1c1ccc(O)cc1` (configuration not stated), the growth is 120%.

As for `CC1CCc2cc(F)cc3c(=O)c(C(=O)O)cn1c23` (configuration not stated), the growth was 105%.

Take `OCCOCC(F)(F)F`: the growth is 90.2%.

With `O=C(O)c1cn(C2CC2)c2cc(N3CCN(C(=O)CSc4nc(NS(=O)(=O)c5ccccc5)cc(=O)[nH]4)CC3)c(F)cc2c1=O`, the growth is 82.1%.

Take `c1coc(CSc2ncnc3nc[nH]c23)c1`: the growth is 107%.

For `CN(C)CC/C=C1\c2ccccc2Sc2ccc(Cl)cc21`, the growth is 72%.

Consider `O=C(COc1ccc(Cl)cc1)N1CCN(Cc2ccc3c(c2)OCO3)CC1`, for which the growth was 88.7%.

As to `COc1cc(NS(=O)(=O)c2ccc(N)cc2)ncn1`, the growth was 109%.

Regarding `CC(=O)Nc1ccc(OC(=O)c2ccccc2O)cc1`, the growth was 101%.

In the case of `COc1cccc(C2CC(c3cc(OC)c(OC)c(OC)c3)=NN2)c1` (configuration not stated), the growth is 56.9%.

Regarding `COc1cc(C(=O)N2CCN(C(=O)c3cc(OC)c(OCc4ccccc4)cc3N)CC2)c(N)cc1OCc1ccccc1`, the growth is 179%.

`COc1cc2c(cc1OCCCCC(=O)Nc1ccc(-c3nc4ccccc4s3)cc1)N=C[C@@H]1CCCN1C2=O`: the growth was -58.3% (active).

For the compound `C=C1C(=O)O[C@H]2[C@H]1CC/C(COC(=O)c1cccc3ccccc13)=C\CC[C@@]1(C)O[C@@H]21`, the growth was -40.5% (active).

Turning to `COc1ccccc1S(=O)(=O)Nc1ccc2c3c(cc(-c4ccoc4)nc13)C(=O)N2C`, the growth is 15.5%.

Take `C=C1c2c(Cl)ccc(O)c2C(O)=C2C(=O)[C@]3(O)C(O)=C(C(N)=O)C(=O)[C@@H](N(C)C)[C@@H]3[C@@H](O)[C@H]12`: the growth is 13.2%.

Consider `CN1C(=O)C2(SCC(C(=O)NCC(=O)OC(C)(C)C)N2C(=O)C2CCCCC2)c2ccccc21` (configuration not stated), for which the growth is 90.5%.

As to `COc1ccc(/C=C/C(=O)c2ccc(-n3cc(CN4CCN(c5cc6c(cc5F)c(=O)c(C(=O)O)cn6C5CC5)CC4)nn3)cc2)cc1OC`, the growth was -15.8% (active).

For `O=C(Nc1ccc(Cl)c(Cl)c1)Nc1ccc(Cl)c([N+](=O)[O-])c1`, the growth was -36.2% (active).

Regarding `Cc1cc[n+](CCCC[n+]2ccc(C)cc2)cc1`, the growth was 94.2%.

As to `Cc1cn(C2CC(F)C(CO)O2)c(=O)[nH]c1=O` (configuration not stated), the growth is 82.5%.

Take `COc1cc2ncnc(Oc3ccc(NC(=O)Nc4ccc(C5(C#N)CCCC5)cc4)c4ccccc34)c2cc1OC`: the growth is 58.8%.

As for `COC(=O)Nc1nc2ccc(Sc3ccccc3)cc2[nH]1`, the growth is 42.1%.
